According to PubChem BioAssay AID493194 (Broad Institute, 2011):
Results with a measured potency or affinity are listed apart. Results filed as inconclusive are left out.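 Rule for the calls: active = a valid curve of falling signal whose half-effect concentration is at most ten times the top tested dose; inconclusive = flat curve at 30 to 70% inhibition, or poor fit; inactive = signal rise, flat within 30%, or potency beyond limit.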

The compounds below were run against Scavenger receptor class B member 1 (Mus musculus) (UniProt Q61009) (assay: inhibitors of SR-BI mediated HDL lipid uptake, dose response, ldlA[mSR-BI] cells, fluorescence, cherry pick (AID 493194;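 note: CHO cells lacking LDL receptor and overexpressing mouse SR-BI; cellular uptake of fluorescently labeled HDL measured as cell fluorescence; 0% = median of neutral control wells and -100% = median of positive control wells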)). Conditions: CHO ldlA[mSR-BI] DiI-HDL uptake fluorescence, 3 h; series mostly up to 35 µM; activity change, negative = inhibition: at the top concentration.
Chain of Scavenger receptor class B member 1 (Mus musculus) (Q61009 whole entry, looked up): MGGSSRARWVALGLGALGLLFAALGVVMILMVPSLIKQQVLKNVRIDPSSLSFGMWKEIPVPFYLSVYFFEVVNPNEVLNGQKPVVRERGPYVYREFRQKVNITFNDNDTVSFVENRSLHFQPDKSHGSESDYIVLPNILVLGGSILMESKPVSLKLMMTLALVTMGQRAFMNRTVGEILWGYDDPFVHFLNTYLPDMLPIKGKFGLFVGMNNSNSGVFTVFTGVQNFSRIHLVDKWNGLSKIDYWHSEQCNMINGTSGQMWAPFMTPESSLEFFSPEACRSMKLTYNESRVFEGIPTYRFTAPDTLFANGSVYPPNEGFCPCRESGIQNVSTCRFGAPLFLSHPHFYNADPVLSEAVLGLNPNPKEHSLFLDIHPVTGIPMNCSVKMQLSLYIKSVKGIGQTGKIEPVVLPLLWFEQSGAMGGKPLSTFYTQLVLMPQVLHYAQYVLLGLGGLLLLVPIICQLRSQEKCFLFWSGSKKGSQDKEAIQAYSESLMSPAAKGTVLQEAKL

Activity change, negative = inhibition, inactive:
CC(C)c1cc(CNC(=O)C2CCC(=O)N(CCc3ccc(Cl)cc3)C2)on1 (stereo not drawn) 23.7%
CCN(C(=O)COn1nnc2ccc(S(=O)(=O)N(C)C)cc21)C1CCS(=O)(=O)C1 (stereo not drawn) -1.5%
CC(C)C(=O)Nc1sc2c(c1-c1nc3ccccc3[nH]1)CCCC2 -24.5%
Cc1ccc2c(c1)C(=O)C(=O)N2CC(=O)Nc1ccc(N2CCOCC2)cc1 23.3%
CC(C)[C@H](NC(=O)c1ccco1)C(=O)OCC(=O)c1ccc2c(c1)NC(=O)CO2 19.2%
COCCNC(=O)c1ccc(CS(=O)(=O)c2cccc(C(F)(F)F)c2)o1 22.7%
COCCCNc1nc2c(-c3cccc(C)c3)nnn2c2ccccc12 -9.49%
CCC(C(=O)NC1CCCC1)N(C(=O)Cn1nnc(-c2ccc(OC)c(OC)c2)n1)c1cccc(O)c1 (stereo not drawn) -29.5%
COc1ccc(C2C(C#N)=C(N)N(c3ccccc3C#N)C3=C2C(=O)CCC3)cc1CN1CCCC1 (stereo not drawn) 30.7%
CSc1nccc(-c2sc(SC)c(C#N)c2-c2ccccc2)n1 -17.5%
C=CCOC(=O)c1[nH]c2c(c1C)C(=O)CC(c1cc(OC)c(OC)c(OC)c1)C2 (stereo not drawn) -2.34%
CC1Cc2ccccc2N1CC(=O)Nc1ccc(N2CCOCC2)cc1 (stereo not drawn) 33.9%
COc1ccc(S(=O)(=O)N2CCC(C(=O)NN3CCCCC3)CC2)cc1OC 4.12%
Cn1c(-c2ccsc2)c(-c2cccs2)c2cc(-c3ccc4cc[nH]c4c3)ccc21 -34.9%
c1ccc(CCNc2nc(-c3ccncc3)nc3ccccc23)cc1 -17.9%
CCCn1c(=O)[nH]c(=O)c2c1nc(-c1ccc(OC(F)(F)C(F)C(F)(F)F)cc1)n2CCOC (stereo not drawn) -12%
COc1cccc(-c2csc(N3CCN(C(=S)Nc4cccc(Cl)c4)CC3)n2)c1 -32.3%
N#CCCN(C(=O)COC(=O)CCc1c[nH]c2ccccc12)c1ccc(F)cc1 -3%
CCCC(=O)Nc1ccc(Cl)c(NC(=O)c2ccc(Br)o2)c1 -19.4%
CCOC(=O)C1CCN(C(=O)Cn2cnc3sc(C)c(S(=O)(=O)N4CCC(C)CC4)c3c2=O)CC1 -14%
CCC(C)n1ncn(-c2ccc(N3CCN(c4ccc(OCC5COC(Cn6cncn6)(c6ccc(Cl)cc6Cl)O5)cc4)CC3)cc2)c1=O (stereo not drawn) -26.7%
O=C(NC1CC1)c1ccc(CN(c2ccccc2)S(=O)(=O)c2ccccc2)cc1 -29.2%
COc1ccc(C)cc1N(CC(=O)NC1CCCC1)C(=O)Cn1nnc(-c2ccc(C)o2)n1 0.096%
